# According to the supplement of paper PMC8728848:
# The sample as a whole holds a higher share of the strongest signals than the screen did.
# B1: RegIIIgamma (Mus musculus), O09049 (protein)
# chain: MLPRITITIMSWMLLSCLMLLSQVQGEVAKKDAPSSRSSCPKGSRAYGSYCYALFSVSKNWYDADMACQKRPSGHLVSVLSGAEASFLSSMIKSSGNSGQYVWIGLHDPTLGYEPNRGGWEWSNADVMNYINWETNPSSSSGNHCGTLSRASGFLKWRENYCNLELPYVCKFKA
# B2: AT1G73650(15) (Arabidopsis thaliana), F4HRY1 (protein)
# chain: MGTVLDSHFLALTAIVTVIYQFIFFVITALFKFDQVTDFAGSTNFVILAVLTLVLKASWHFRQIVLTLLVVVWGLRLGIFLLMETRILQWGEDRRFDEQRGNIVRLIIFWTLQAVWVWTVSLPLTLVNASDGGGSLKPADVIGWTMETWVFGFLIEAAADQQKLSFKNSPENRGKWCDVGVWKYSRHPNYFGEMETLLWWGIFVAASPVLEGAEYLVIFGPLFLTLLLLFVSGIPLLEASADKKHGNSGAYRSYKKTTSPLILFPRGVYGNLPGWFKTVFLFEFPFYSRNLPQEGRLQNSKEKEVKDD
# Tests used:
# Test in all cases: glycan array binding signal (z-score within array); higher = stronger binding
# Conditions in all cases: glycan notation: IUPAC condensed, linker removed
# [1] = target: Fuc(a1-2)Gal(b1-4)GlcNAc(b1-3)Gal(b1-4)GlcNAc(b1-3)Gal(b1-4)GlcNAc
# Method in brief: (§1)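 Columns mapping to the same glycan were averaged after glycan names were converted to IUPAC-condensed notation. The data come from 3228 arrays in the Consortium for Functional Glycomics database, limited to those with an available protein sequence. Binding is reported as a within-array Z-score averaged across arrays of one protein sequence and across linkers.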
# [2] = target: Fuc(a1-2)[GalNAc(a1-3)]Gal
# Method in brief: as §1
# [3] = target: Gal(a1-3)[Gal(a1-4)]Gal(b1-4)GlcNAc
# Method in brief: as §1
# [4] = target: Gal(b1-4)GalNAc(a1-3)[Fuc(a1-2)]Gal(b1-4)GlcNAc
# Method in brief: as §1
# [5] = target: Gal3S(b1-3)GalNAc
# Method in brief: as §1
# [6] = target: Gal3S(b1-4)GlcNAc
# Method in brief: as §1
# [7] = target: Gal4S(b1-4)GlcNAc
# Method in brief: as §1
# [8] = target: GlcNAc(b1-4)GlcNAc(b1-4)GlcNAc
# Method in brief: as §1
# [9] = target: Man(a1-2)Man(a1-6)[Man(a1-3)]Man(a1-6)[Man(a1-2)Man(a1-2)Man(a1-3)]Man(b1-4)GlcNAc(b1-4)GlcNAc
# Method in brief: as §1
# [10] = target: Neu5Ac(a2-8)Neu5Ac(a2-3)[GalNAc(b1-4)]Gal(b1-4)Glc
# Method in brief: as §1
# [11] = target: Neu5Ac(a2-8)Neu5Ac(a2-8)Neu5Ac(a2-3)Gal(b1-4)Glc
# Method in brief: as §1
# [12] = target: Neu5Gc(a2-3)Gal(b1-4)Glc
# Method in brief: as §1
# [13] = target: Fuc(a1-2)Gal(b1-4)GlcNAc(b1-3)[Fuc(a1-2)Gal(b1-4)GlcNAc(b1-6)]GalNAc
# Method in brief: as §1
# [14] = target: Fuc(a1-2)Gal(b1-4)[Fuc(a1-3)]GlcNAc(b1-3)Gal(b1-4)[Fuc(a1-3)]GlcNAc(b1-3)Gal(b1-4)[Fuc(a1-3)]GlcNAc
# Method in brief: as §1
# [15] = target: Fuc(a1-2)[Gal(a1-3)]Gal(b1-4)[Fuc(a1-3)]GlcNAc
# Method in brief: as §1
# [16] = target: Fuc(a1-2)[GalNAc(a1-3)]Gal(b1-3)GlcNAc(b1-3)GalNAc
# Method in brief: as §1
# [17] = target: Fuc(a1-2)[GalNAc(a1-3)]Gal(b1-4)Glc
# Method in brief: as §1
# [18] = target: Fuc(a1-2)[GalNAc(a1-3)]Gal(b1-4)GlcNAc(b1-3)[Fuc(a1-2)[GalNAc(a1-3)]Gal(b1-4)GlcNAc(b1-6)]GalNAc
# Method in brief: as §1
# [19] = target: Fuc(a1-3)[Gal(b1-4)]Glc6S
# Method in brief: as §1
# [20] = target: Fuc(a1-3)[Gal3S(b1-4)]GlcNAc
# Method in brief: as §1
# [21] = target: Fuc(a1-3)[GalNAc(b1-4)]GlcNAc6S
# Method in brief: as §1
# [22] = target: Gal(a1-3)Gal(b1-4)Glc
# Method in brief: as §1
# [23] = target: Gal(a1-3)Gal(b1-4)GlcNAc(b1-6)GalNAc
# Method in brief: as §1
# [24] = target: Gal(b1-3)GalNAc(b1-4)Gal(b1-4)Glc
# Method in brief: as §1
# [25] = target: Gal(b1-3)GlcNAc(b1-2)Man(a1-3)[GlcNAc(b1-4)][Gal(b1-3)GlcNAc(b1-2)Man(a1-6)]Man(b1-4)GlcNAc(b1-4)GlcNAc
# Method in brief: as §1
# [26] = target: Gal(b1-3)[Fuc(a1-4)]GlcNAc(b1-3)Gal(b1-4)[Fuc(a1-3)]GlcNAc
# Method in brief: as §1
# [27] = target: Gal(b1-4)Glc6S
# Method in brief: as §1
# [28] = target: Gal(b1-4)GlcNAc(b1-2)Man(a1-6)[Man(a1-3)]Man(b1-4)GlcNAc(b1-4)GlcNAc
# Method in brief: as §1
# [29] = target: Gal(b1-4)GlcNAc(b1-2)[Gal(b1-4)GlcNAc(b1-6)]Man(a1-6)[Gal(b1-4)GlcNAc(b1-2)Man(a1-3)]Man(b1-4)GlcNAc(b1-4)[Fuc(a1-6)]GlcNAc
# Method in brief: as §1
# [30] = target: Gal(b1-4)GlcNAc(b1-2)[Gal(b1-4)GlcNAc(b1-6)]Man(a1-6)[GlcNAc(b1-4)][Gal(b1-4)GlcNAc(b1-2)Man(a1-3)]Man(b1-4)GlcNAc(b1-4)GlcNAc
# Method in brief: as §1
# [31] = target: Gal(b1-4)GlcNAc(b1-3)Gal(b1-4)GlcNAc(b1-3)Gal(b1-4)GlcNAc(b1-3)Gal(b1-4)GlcNAc(b1-2)[Gal(b1-4)GlcNAc(b1-3)Gal(b1-4)GlcNAc(b1-3)Gal(b1-4)GlcNAc(b1-3)Gal(b1-4)GlcNAc(b1-6)]Man(a1-6)[Gal(b1-4)GlcNAc(b1-3)Gal(b1-4)GlcNAc(b1-3)Gal(b1-4)GlcNAc(b1-3)Gal(b1-4)GlcNAc(b1-2)Man(a1-3)]Man(b1-4)GlcNAc(b1-4)[Fuc(a1-6)]GlcNAc
# Method in brief: as §1
# [32] = target: Gal3S(b1-4)[Fuc(a1-3)]GlcNAc6S
# Method in brief: as §1
# [33] = target: Gal3S6S(b1-4)GlcNAc6S
# Method in brief: as §1
# [34] = target: Gal4S6S(b1-4)GlcNAc
# Method in brief: as §1
# [35] = target: Gal6S(b1-3)GlcNAc6S
# Method in brief: as §1
# [36] = target: GalNAc(b1-4)GlcNAc
# Method in brief: as §1
# [37] = target: GalNAc(b1-4)GlcNAc6S
# Method in brief: as §1
# [38] = target: GalNAc6S(b1-4)GlcNAc
# Method in brief: as §1
# [39] = target: GlcNAc(b1-2)Man(a1-3)[GlcNAc(b1-2)Man(a1-6)]Man(b1-4)GlcNAc(b1-4)GlcNAc
# Method in brief: as §1
# [40] = target: GlcNAc(b1-2)[GlcNAc(b1-6)]Man(a1-6)[GlcNAc(b1-2)Man(a1-3)]Man(b1-4)GlcNAc(b1-4)[Fuc(a1-6)]GlcNAc
# Method in brief: as §1
# [41] = target: GlcNAc(b1-2)[GlcNAc(b1-6)]Man(a1-6)[GlcNAc(b1-4)][GlcNAc(b1-2)Man(a1-3)]Man(b1-4)GlcNAc(b1-4)GlcNAc
# Method in brief: as §1
# [42] = target: GlcNAc(b1-4)[GlcNAc(b1-6)]GalNAc
# Method in brief: as §1
# [43] = target: GlcNAc(b1-6)GalNAc
# Method in brief: as §1
# [44] = target: GlcNAc6S(b1-3)Gal(b1-4)GlcNAc
# Method in brief: as §1
# [45] = target: Man(a1-2)Man(a1-2)Man(a1-6)[Man(a1-3)]Man
# Method in brief: as §1
# [46] = target: Man(a1-2)Man(a1-6)[Man(a1-3)]Man(a1-6)[Man(a1-2)Man(a1-2)Man(a1-3)]Man
# Method in brief: as §1
# [47] = target: Man(a1-3)[Man(a1-6)]Man(a1-6)[Man(a1-3)]Man(b1-4)GlcNAc(b1-4)GlcNAc
# Method in brief: as §1
# [48] = target: Neu5Ac(a2-3)Gal(b1-3)GlcNAc(b1-6)GalNAc
# Method in brief: as §1
# [49] = target: Neu5Ac(a2-3)Gal(b1-3)[GlcNAc(b1-6)]GalNAc
# Method in brief: as §1
# [50] = target: Neu5Ac(a2-3)Gal(b1-4)GlcNAc(b1-3)Gal(b1-4)[Fuc(a1-3)]GlcNAc
# Method in brief: as §1
# [51] = target: Neu5Ac(a2-3)Gal(b1-4)[Fuc(a1-3)]GlcNAc(b1-3)Gal
# Method in brief: as §1
# [52] = target: Neu5Ac(a2-3)Gal6S(b1-4)[Fuc(a1-3)]GlcNAc
# Method in brief: as §1
# [53] = target: Neu5Ac(a2-6)Gal(b1-4)GlcNAc(b1-2)Man(a1-3)Man(b1-4)GlcNAc(b1-4)GlcNAc
# Method in brief: as §1
# [54] = target: Neu5Ac(a2-6)Gal(b1-4)GlcNAc(b1-6)GalNAc
# Method in brief: as §1
# [55] = target: Neu5Ac(a2-8)Neu5Ac(a2-8)Neu5Ac
# Method in brief: as §1
# [56] = target: Neu5Gc(a2-6)GalNAc
# Method in brief: as §1
binder,measurement,setting,value
B1,glycan array binding signal (z-score),[1],0.632
same,glycan array binding signal (z-score),[2],-0.258
same,glycan array binding signal (z-score),[3],0.491
same,glycan array binding signal (z-score),[4],-0.228
same,glycan array binding signal (z-score),[5],-0.134
same,glycan array binding signal (z-score),[6],-0.128
same,glycan array binding signal (z-score),[7],1.17
same,glycan array binding signal (z-score),[8],-0.185
same,glycan array binding signal (z-score),[9],-0.06
same,glycan array binding signal (z-score),[10],-0.133
same,glycan array binding signal (z-score),[11],-0.163
same,glycan array binding signal (z-score),[12],-0.148
B2,glycan array binding signal (z-score),[13],2.33
same,glycan array binding signal (z-score),[14],-0.048
same,glycan array binding signal (z-score),[15],-0.438
same,glycan array binding signal (z-score),[16],0.226
same,glycan array binding signal (z-score),[17],-0.567
same,glycan array binding signal (z-score),[18],-0.573
same,glycan array binding signal (z-score),[19],2.65
same,glycan array binding signal (z-score),[20],3.17
same,glycan array binding signal (z-score),[21],-0.217
same,glycan array binding signal (z-score),[22],3.4
same,glycan array binding signal (z-score),[23],-0.542
same,glycan array binding signal (z-score),[3],3.43
same,glycan array binding signal (z-score),[24],3.21
same,glycan array binding signal (z-score),[25],-0.213
same,glycan array binding signal (z-score),[26],-0.287
same,glycan array binding signal (z-score),[4],-0.354
same,glycan array binding signal (z-score),[27],2.95
same,glycan array binding signal (z-score),[28],-0.586
same,glycan array binding signal (z-score),[29],1.65
same,glycan array binding signal (z-score),[30],-0.494
same,glycan array binding signal (z-score),[31],-0.173
same,glycan array binding signal (z-score),[32],1.88
same,glycan array binding signal (z-score),[33],0.919
same,glycan array binding signal (z-score),[7],-0.333
same,glycan array binding signal (z-score),[34],-0.444
same,glycan array binding signal (z-score),[35],-0.282
same,glycan array binding signal (z-score),[36],4.01
same,glycan array binding signal (z-score),[37],-0.402
same,glycan array binding signal (z-score),[38],0.513
same,glycan array binding signal (z-score),[39],-0.569
same,glycan array binding signal (z-score),[40],0.047
same,glycan array binding signal (z-score),[41],-0.322
same,glycan array binding signal (z-score),[42],-0.41
same,glycan array binding signal (z-score),[43],-0.154
same,glycan array binding signal (z-score),[44],-0.641
same,glycan array binding signal (z-score),[45],-0.361
same,glycan array binding signal (z-score),[46],-0.508
same,glycan array binding signal (z-score),[47],-0.566
same,glycan array binding signal (z-score),[48],3.42
same,glycan array binding signal (z-score),[49],-0.402
same,glycan array binding signal (z-score),[50],1.23
same,glycan array binding signal (z-score),[51],-0.714
same,glycan array binding signal (z-score),[52],-0.428
same,glycan array binding signal (z-score),[53],-0.274
same,glycan array binding signal (z-score),[54],7.33
same,glycan array binding signal (z-score),[55],2.92
same,glycan array binding signal (z-score),[56],3.69
